Assay results published in PubChem BioAssay (NCI).
This is part of a sample that, as a whole, favours compounds with a hit. Of some 83,000 tested, about 20% had one in any assay.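 Values shown are percent growth following 48 h exposure of cells in 96-well plates to a single concentration of compound; below 10 was considered active.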 Calls of active or inactive are those of the source.

Tested on: NCI-H460 lung
Test: NCI-60 one-dose screen, 48 h (100 = growth as untreated, 0 = no growth, -100 = all killed)
Conditions: 10 µM unless noted
Method: Growth inhibition of the NCI-H460 human Non-Small Cell Lung tumor cell line is measured as a screen for anti-cancer activity. Cells are grown in 96 well plates and exposed to the test compound for 48 hours. Compounds are tested at a single concentration, which is 10^-5 M for most compounds. The reported endpoint is percent growth (GI% or GIPRCNT), where numbers from 0 - 100% represent growth inhibition, and numbers from -100% - 0 represent cell death. For example, a value of 40 represents 60% growth inhibition. A value of 0 means no net growth occurred over the course of the experiment. A value of -40 indicates 40% of cells at the beginning of the experiment died by the end of the experiment. A value of -100 means all cells are dead at the end of the experiment.
NCI-60 Human Tumor Cell Lines Screen was performed using the standard one-dose NCI protocol, which is described in more detail at https://dtp.cancer.gov/discovery_development/nci-60/default.htm.
Compounds with GIPRCNT values below 10 were considered active. Activity score was based on GIPRCNT using the following formula: […]
Score is 0 for GIPRCNT values of 100 or above, 50 for GIPRCNT values of 0, and 100 for GIPRCNT values of -100.

Row | Compound | growth
1 | C=C(C)[C@@H]1CC[C@]2(C(=O)NC(C)=O)CC[C@]3(C)[C@H](CC[C@@H]4[C@@]5(C)CCCNC(C)(C)[C@@H]5CC[C@]43C)[C@@H]12 | -84.2% (active)
2 | Cc1ccc(C(F)(F)F)cc1N1CCN(C(=O)[C@H]2C[C@H]2c2ccc(C(F)(F)F)nc2)CC1 | 106% (inactive)
3 | CCCCCC(C)(O)C(C(=O)O)c1ccccc1 (stereo not given) | 109% (inactive)
4 | Cc1c2ccncc2c(C)c2c1c1ccccc1n2CCCCCC(=O)O | 97.1% (inactive)
5 | COc1ccc(Cn2cc3c(c2)-c2oncc2CC3)cc1 | 39.9% (inactive)
6 | COc1cc(-c2ccc(-c3ccc(C(=N)N)s3)s2)cc(OC)c1OC | 17.3% (inactive)
7 | O=C1CCc2c(sc3[nH]c(=S)n(-c4cc(C(F)(F)F)cc(C(F)(F)F)c4)c(=O)c23)C1 | 5% (active)
8 | CNc1nc2ncc(-c3c(C)noc3C)cc2n1Cc1ccccc1 | 64.9% (inactive)
9 | COC1CC(O)C2=C(CC3C(/C(C)=C\CC=C(C)C)CCC3(C)O2)C1=O (stereo not given) | 104% (inactive)
10 | COc1ccccc1/C=C/C1=C(C)CCC(c2ccccc2OC)C1C (stereo not given) | 3.73% (active)
11 | C(CCCSC1=NCCN1)CCSC1=NCCN1 | 110% (inactive)
12 | COc1cc(/C=N/NC(=O)c2ccc3nc(-c4ccc(Cl)cc4)[nH]c3c2)cc(OC)c1OC | 82.8% (inactive)
13 | C=C(CNCCc1ccc(O)cc1)[C@@H]1CC[C@]2(CO)CC[C@]3(C)[C@H](CC[C@@H]4[C@@]5(C)CCC(N)C(C)(C)[C@@H]5CC[C@]43C)[C@@H]12 (stereo not given in full) | -86.7% (active)
14 | Nc1nc(=O)n([C@H]2CC=C(CO)O2)cc1F | 98.4% (inactive)
15 | O=C(CSc1nnc(-c2ccc(Cl)c(Cl)c2)n1-c1ccccc1)Nc1ccc(C(=O)/C=C/c2ccc(Cl)cc2)cc1 | 99.5% (inactive)
16 | O=C(O)CCCN1C(=O)CSC1=S | 101% (inactive)
17 | Nc1nc(N)c2c(n1)NC(c1cccc(Nc3ccnc4cc(C(F)(F)F)ccc34)c1)CC(c1ccc(Cl)cc1)=N2 (stereo not given) | 20.4% (inactive)
18 | C/C(=C(\c1ccc(OCCCN(C)C)cc1)c1ccc(OC(=O)Cc2ccccc2)cc1)c1ccc(Cl)cc1 | 40.8% (inactive)
19 | COc1cc(C)cc(-c2c(-c3cc(N4CC(O)C4)nc(-c4cccnc4)n3)cnn2C)c1 | 90.8% (inactive)
20 | CC1(C)CC(=O)C2=C(C1)OC(C(=O)c1ccccc1)C2c1cccc(Oc2ccccc2)c1 (stereo not given) | 51.4% (inactive)

Row | Compound | growth
21 | COc1ccc(NC(=O)c2sc3nc(C)c(C(=O)c4ccccc4)cc3c2N)cc1 | 61.3% (inactive)
22 | O=C(Nc1ccccc1C(F)(F)F)C1=NCCCCN1 | 105% (inactive)
23 | NC(=O)[C@@H]1Cc2ccccc2CN1C(=O)c1ccc2c(c1)Cc1ccccc1-2 | 91.5% (inactive)
24 | COC(=O)[C@H](C)NC(=O)c1ccc(NC(=O)c2[nH]c(C)c(Cl)c2Cl)c(OCCN)c1 | 105% (inactive)
25 | CC(C)(C)CC(C)(C)Nc1c(-c2c(O)c3ccccc3oc2=O)nc2sccn12 | 111% (inactive)
26 | O=C(Nc1cccc(Cl)c1)Oc1c(Cl)c(Cl)c(Cl)c(Cl)c1Cl | 101% (inactive)
27 | Cn1cc(-c2ccc3occ(-c4cccc(-c5ccncc5)c4)c3n2)cn1 | 13.5% (inactive)
28 | O=C(OCc1ccc2c(Br)cc(Br)c(O)c2n1)N1CCN(C(=O)c2cc3ccccc3[nH]2)CC1 | 12% (inactive)
29 | COc1ccc(S(=O)(=O)NC2c3ccccc3CC2O)cc1OC (stereo not given) | 109% (inactive)
30 | CN1CCN(Cn2nc(-c3cc(Cl)cc(Cl)c3Cl)oc2=S)CC1 | 102% (inactive)
31 | CN1CCN(Cc2ccc(NC(=O)c3cncc(C#Cc4c(N)ncc5cc(F)ccc45)c3)cc2C(F)(F)F)CC1 | -19.8% (active)
32 | O=C(Nc1ccccc1CNc1nc(Nc2ccc(OCCN3CCCC3)cc2)ncc1Cl)NC1CCCCC1 | 89.8% (inactive)
33 | Cc1nc2ccccc2c(/C=C/c2ccc(Br)cc2)c1C(=O)/C=C/c1ccccc1 | -56.4% (active)
34 | C#CCOC(=O)C(N)CSSCC(N)C(=O)O (stereo not given) | 90.4% (inactive)
35 | COc1ccccc1NC(=O)n1c(=O)cc(C)c2ccc(O)cc21 | 111% (inactive)
36 | Cc1[nH]c(C(=O)Nc2ccc(C(N)=O)cc2OC(C)C)c(Cl)c1Cl | 85.1% (inactive)
37 | Cc1cc(=O)oc2cc(Oc3nc(-c4ccccc4)cn4c(-c5ccccc5)cnc34)ccc12 | 64% (inactive)
38 | Cn1cc(-c2csc(-c3cn(C)c4ccc(F)cc34)n2)c2cnccc21 | -73.8% (active)
39 | O=C(Nc1ccc2c(c1)-c1ccccc1C2)C1CC(=O)N(c2ccc3c(c2)OCO3)C1 (stereo not given) | 32.9% [50 µM] (inactive)
40 | COc1ccc(S(=O)(=O)N(C)c2oc(-c3ccc(Cl)cc3)nc2C#N)cc1 | 95.9% (inactive)
